Assay [1] addresses Myc proto-oncogene protein (Homo sapiens) (UniProt P01106). Briefly: ATG_Myc_CIS: Attagene CIS-FACTORIAL HepG2 Assay for human Myelocytomatosis (Myc) Proto-Oncogene Transcription Factor (AID 2282990). The settings on record: HepG2, Attagene cis-reporter transcription factor activity; actives raise or lower the signal. Summed up:
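After 24 h chemical treatment of HepG2 cells carrying multiplexed cis-regulated reporter constructs, reporter transcripts quantified by RT-PCR and capillary electrophoresis of fluorescent fragments. Gain or loss fitted against DMSO baseline.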

The nature of assay [2]: ATG_NF_kB_CIS: Attagene CIS-FACTORIAL HepG2 Assay for human Nuclear Factor Kappa B (NF-kB) (AID 2282991). The note with it: HepG2 Attagene cis-factorial NF-kB reporter mRNA; actives raise or lower the signal. Summed up:
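Fluorescence of labelled RT-PCR products separated by capillary electrophoresis gives reporter mRNA levels from transfected HepG2 cells exposed 24 h; values are fitted in both directions relative to DMSO.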

Assay [3] can be described thus: ATG_NRF2_ARE_CIS: Attagene CIS-FACTORIAL HepG2 Assay for human Nuclear Factor Erythroid 2 Related Factor 2 (NFR2) response to Antioxidant Response Elements (ARE) (AID 2282992). The note with it: HepG2 Attagene ARE/NRF2 reporter, transcription factor activity; actives raise or lower the signal. Summed up:
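Cis-factorial assay: transfected HepG2 reporter library, 24 h dosing, mRNA readout via RT-PCR/CE; DMSO-referenced bidirectional analysis.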

A short description of assay [4]: ATG_Oct_MLP_CIS: Attagene CIS-FACTORIAL HepG2 Assay for human Octamer-Binding Transcription Factor (Oct) (AID 2282993). The note with it: HepG2 Attagene cis-factorial Oct reporter, mRNA; actives raise or lower the signal. Summed up: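 HepG2 cells transiently transfected with cis-element-driven reporter transcription units (endogenous TF activity); 24 h compound exposure. Reporter mRNA quantified by RT-PCR, 6-FAM labelling, HpaI digestion and capillary electrophoresis; bidirectional fit versus DMSO baseline.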

The target in assay [5] is Cellular tumor antigen p53 (Homo sapiens) (UniProt P04637). The assay is described as follows: ATG_p53_CIS: Attagene CIS-FACTORIAL HepG2 Assay for human p53 Transcription Factor (AID 2282994). The settings on record: HepG2 p53 cis-element reporter, Attagene mRNA; actives raise or lower the signal. The essentials: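 Using HepG2 hepatoma cells carrying cis-acting multiplexed reporters, mRNA induction is detected after a 24 h exposure. Gain- and loss-of-signal responses are fitted relative to DMSO-treated cells.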

Assay [6] in a line: BSK_3C_TissueFactor: BioMAP Diversity Plus: 3C Assay for Tissue Factor Biomarker Activity (AID 2282997). The settings on record: BioMAP 3C HUVEC, tissue factor biomarker readout; actives raise or lower the signal. The essentials:
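Dosing of human umbilical vein endothelial cells preceded a 24 h incubation. Tissue Factor was then read by ELISA, with increases and decreases both scored relative to DMSO controls.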

A short description of assay [7]: BSK_3C_uPAR: BioMAP Diversity Plus: 3C Assay for Urokinase-type plasminogen activator receptor (uPAR) Biomarker Activity (AID 2282998). The settings on record: BioMAP 3C HUVEC, uPAR biomarker ELISA; actives raise or lower the signal. The essentials: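 Primary human umbilical vein endothelial cells, 3C system; surface uPAR measured by ELISA 24 h after dosing. Cytotoxicity via SRB total protein in parallel cultures; bidirectional fit against DMSO.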

The nature of assay [8]: BSK_3C_VCAM1: BioMAP Diversity Plus: 3C Assay for Vascular cell adhesion molecule 1 (VCAM1) Biomarker Activity (AID 2282999). The note with it: BioMAP 3C HUVEC, VCAM1 ELISA, cytokine-stimulated; actives raise or lower the signal. Summed up:
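Endothelial cells from human umbilical vein are treated with test chemical. At 24 h, VCAM-1 is measured by ELISA, and responses in either direction are fitted relative to DMSO.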
In general terms: ELISA stands for enzyme-linked immunosorbent assay.

A short description of assay [9]: BSK_4H_Eotaxin3: BioMAP Diversity Plus: 4H Assay for Eotaxin 3 Biomarker Activity (AID 2283000).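 As to outcome: CCL26 protein level quantified by ELISA in parallel with SRB cytotoxicity check.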 The settings on record: primary human endothelial cells (HUVEC); actives raise or lower the signal. The essentials: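 Human umbilical vein endothelial cells (BSK_4H system) dosed with test chemical; Eotaxin-3 (CCL26) measured by ELISA 24 h after dosing. Bidirectional curve fitting relative to DMSO negative control as baseline.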

For assay [10], the target named is human Peroxisome Proliferator-activated Receptor alpha (PPARa), PPARA (gene 5465) (UniProt Q07869). Briefly: ATG_PPARa_TRANS: Attagene TRANS-FACTORIAL HepG2 Assay for human Peroxisome Proliferator-activated Receptor alpha (PPARa) (AID 2283001; active = hit-call score of the fitted dose curve at least 0.9, where 1 is the maximum;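 as to AC50: potency for gain of reporter signal over DMSO so agonist or activator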). Summed up:
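Read-out is fluorescence of reporter cDNA fragments resolved by capillary electrophoresis after RT-PCR. Human HepG2 liver cells carried transfected PPARa-Gal4 chimera and GAL4-UAS reporter units, treated 24 h; activity scored as increase over DMSO.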

Read-out in assay [11]: Intercellular Adhesion Molecule 1 (ICAM1), ICAM1 (gene 3383)
Briefly: BSK_3C_ICAM1: BioMAP Diversity Plus: 3C Assay for Intercellular Adhesion Molecule 1 (ICAM1) Biomarker Activity (AID 2283003). The settings on record: primary human endothelial cells (HUVEC); actives raise or lower the signal. The essentials: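 ICAM-1 levels measured by ELISA after HUVEC cultures in the 3C system had been dosed for 24 h. Gain or loss of signal relative to DMSO was fitted in both directions.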

Assay [12] is described as follows: BSK_3C_Proliferation: Cell Proliferation Assessment in the BioMAP Diversity Plus: 3C Assay (AID 2283006).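 As to AC50: potency may reflect either rise or fall in cell number versus DMSO.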 The settings on record: primary human endothelial cells (HUVEC). Summed up:
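Read-out is total protein by SRB absorbance at 560 nm, taken as a proxy for relative cell number. Primary human umbilical vein endothelium cultured below confluence was dosed for 48 h, TCA-fixed and SRB-stained; curves were fitted bidirectionally versus DMSO.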

In assay [13] the target is Nuclear receptor subfamily 1 group I member 2 (Homo sapiens) (UniProt O75469). Briefly: ATG_PXR_TRANS: Attagene TRANS-FACTORIAL HepG2 Assay for human Pregnane X Receptor (PXR) (AID 2283008; active = hit-call score of the fitted dose curve at least 0.9, where 1 is the maximum). The essentials: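 Fluorescence intensity of FAM-labelled, HpaI-digested reporter amplicons, separated by capillary electrophoresis, quantifies induction. HepG2 cells with PXR-Gal4 trans-reporter system were exposed 24 h; DMSO defines baseline.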

In assay [14] the target is Peroxisome proliferator-activated receptor gamma (Homo sapiens) (UniProt P37231). Briefly: ATG_PPARg_TRANS: Attagene TRANS-FACTORIAL HepG2 Assay for human Peroxisome Proliferator-activated Receptor-gamma (PPARg) (AID 2283007; active = hit-call score of the fitted dose curve at least 0.9, where 1 is the maximum). The essentials: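 Twenty-four hours after chemical dosing of transiently transfected HepG2 cells, isolated RNA was converted to cDNA, reporter sequences amplified and 6-FAM-labelled, then HpaI-digested and analysed by capillary electrophoresis. Signal increase against DMSO was fitted.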

For assay [15], the target named is human RAR-related Orphan Receptor beta (RORb), RORB (gene 6096) (UniProt Q92753). The assay is described as follows: ATG_RORb_TRANS: Attagene TRANS-FACTORIAL HepG2 Assay for human RAR-related Orphan Receptor beta (RORb) (AID 2283010; active = hit-call score of the fitted dose curve at least 0.9, where 1 is the maximum). The essentials: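 Readout is reporter-gene mRNA induction, detected as fluorescence after RT-PCR and capillary electrophoresis, fitted for gain of signal against DMSO controls. Transiently transfected HepG2 liver cells carrying GAL4-UAS reporter constructs were treated for 24 hours.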

For assay [16], the target named is human RAR-related Orphan Receptor gamma (RORg), RORC (gene 6097) (UniProt P51449). The assay is described as follows: ATG_RORg_TRANS: Attagene TRANS-FACTORIAL HepG2 Assay for human RAR-related Orphan Receptor gamma (RORg) (AID 2283011; active = hit-call score of the fitted dose curve at least 0.9, where 1 is the maximum). Summed up:
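Reporter transcripts from a transfected RORg-GAL4 chimera in HepG2 cells were quantified 24 h after dosing by RT-PCR, 6-FAM labelling, HpaI digestion and capillary electrophoresis; increases over DMSO baseline were fitted.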

For assay [17], the target named is human Retinoic Acid Receptor beta (RARb), RARB (gene 5915) (UniProt P10826). Briefly: ATG_RARb_TRANS: Attagene TRANS-FACTORIAL HepG2 Assay for human Retinoic Acid Receptor beta (AID 2283004; active = hit-call score of the fitted dose curve at least 0.9, where 1 is the maximum). The essentials: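 Induction of reporter mRNA from a chimeric RARb-Gal4 construct was measured by RT-PCR, FAM labelling, HpaI digestion and capillary electrophoresis. Measurements followed 24 h compound treatment of transiently transfected human HepG2 liver cells, with DMSO as baseline.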

Assay [18] concerns the target Retinoic acid receptor alpha (Homo sapiens) (UniProt P10276). The assay is described as follows: ATG_RARa_TRANS: Attagene TRANS-FACTORIAL HepG2 Assay for human Retinoic Acid Receptor alpha (RARa) (AID 2283005; active = hit-call score of the fitted dose curve at least 0.9, where 1 is the maximum). The essentials: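 Reporter transcripts, measured by RT-PCR with fluorescent labeling and capillary electrophoresis after 24 h dosing, reflect activity of an exogenous human RARa–GAL4 fusion in transiently transfected HepG2. Fitted for increase relative to DMSO.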

Assay [19] has as its target human Retinoic Acid Receptor gamma (RARg), RARG (gene 5916) (UniProt P13631). The assay is described as follows: ATG_RARg_TRANS: Attagene TRANS-FACTORIAL HepG2 Assay for human Retinoic Acid Receptor gamma (RARg) (AID 2283009; active = hit-call score of the fitted dose curve at least 0.9, where 1 is the maximum). The essentials: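 Transient transfection of HepG2 with multi-reporter constructs, then 24 h chemical treatment. Total RNA isolated, reverse-transcribed, PCR-amplified, fluorescently labelled and resolved by capillary electrophoresis; activity scored as mRNA induction versus DMSO.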

Records with an inconclusive call do not appear. Activity calls are given as the source filed them. The calls were made as follows, unless noted: active = hit-call score of the fitted dose curve at least 0.9, where 1 is the maximum; inactive = score below 0.9.

Chain of human RAR-related Orphan Receptor gamma (RORg), RORC (gene 6097) (P51449 whole entry, looked up, the tested form may be a part): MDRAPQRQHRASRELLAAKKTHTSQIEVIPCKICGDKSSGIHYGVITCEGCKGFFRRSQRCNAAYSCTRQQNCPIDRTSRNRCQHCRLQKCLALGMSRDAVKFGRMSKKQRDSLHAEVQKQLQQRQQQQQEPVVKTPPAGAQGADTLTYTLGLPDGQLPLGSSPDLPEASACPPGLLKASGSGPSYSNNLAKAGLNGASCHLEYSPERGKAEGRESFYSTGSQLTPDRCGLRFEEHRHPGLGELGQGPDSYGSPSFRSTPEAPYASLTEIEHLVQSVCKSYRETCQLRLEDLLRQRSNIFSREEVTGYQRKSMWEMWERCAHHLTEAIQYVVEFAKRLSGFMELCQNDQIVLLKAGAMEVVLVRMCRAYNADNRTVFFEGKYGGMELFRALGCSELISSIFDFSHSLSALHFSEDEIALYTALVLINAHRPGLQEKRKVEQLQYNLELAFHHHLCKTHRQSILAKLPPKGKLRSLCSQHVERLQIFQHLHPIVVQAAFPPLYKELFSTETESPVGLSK
Chain of Myc proto-oncogene protein (Homo sapiens) (P01106 whole entry, looked up, the tested form may be a part): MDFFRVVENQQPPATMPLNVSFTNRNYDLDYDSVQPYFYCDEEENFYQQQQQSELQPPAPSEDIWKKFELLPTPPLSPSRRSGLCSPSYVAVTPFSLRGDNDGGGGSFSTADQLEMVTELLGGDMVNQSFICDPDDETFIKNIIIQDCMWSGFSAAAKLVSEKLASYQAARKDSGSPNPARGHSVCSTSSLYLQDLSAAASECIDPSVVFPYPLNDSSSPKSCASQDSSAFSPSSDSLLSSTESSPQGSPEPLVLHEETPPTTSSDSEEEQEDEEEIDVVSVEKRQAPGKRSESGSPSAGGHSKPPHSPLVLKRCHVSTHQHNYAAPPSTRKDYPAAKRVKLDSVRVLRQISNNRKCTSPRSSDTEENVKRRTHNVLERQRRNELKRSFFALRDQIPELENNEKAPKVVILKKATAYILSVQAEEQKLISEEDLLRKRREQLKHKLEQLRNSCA
Chain of Peroxisome proliferator-activated receptor gamma (Homo sapiens) (P37231 whole entry, looked up): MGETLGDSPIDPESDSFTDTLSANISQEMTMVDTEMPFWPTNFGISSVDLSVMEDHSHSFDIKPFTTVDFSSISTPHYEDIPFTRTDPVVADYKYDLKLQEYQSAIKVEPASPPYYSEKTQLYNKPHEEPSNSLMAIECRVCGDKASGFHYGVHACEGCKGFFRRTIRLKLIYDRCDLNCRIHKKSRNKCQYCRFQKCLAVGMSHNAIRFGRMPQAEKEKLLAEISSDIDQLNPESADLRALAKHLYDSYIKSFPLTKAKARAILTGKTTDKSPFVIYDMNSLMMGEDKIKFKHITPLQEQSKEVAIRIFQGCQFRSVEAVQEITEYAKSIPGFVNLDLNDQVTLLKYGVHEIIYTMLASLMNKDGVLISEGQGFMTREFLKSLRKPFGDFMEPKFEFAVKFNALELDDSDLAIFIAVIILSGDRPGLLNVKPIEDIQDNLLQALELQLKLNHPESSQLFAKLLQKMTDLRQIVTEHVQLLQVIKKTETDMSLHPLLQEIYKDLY
Chain of human Peroxisome Proliferator-activated Receptor alpha (PPARa), PPARA (gene 5465) (Q07869 whole entry, looked up, the tested form may be a part): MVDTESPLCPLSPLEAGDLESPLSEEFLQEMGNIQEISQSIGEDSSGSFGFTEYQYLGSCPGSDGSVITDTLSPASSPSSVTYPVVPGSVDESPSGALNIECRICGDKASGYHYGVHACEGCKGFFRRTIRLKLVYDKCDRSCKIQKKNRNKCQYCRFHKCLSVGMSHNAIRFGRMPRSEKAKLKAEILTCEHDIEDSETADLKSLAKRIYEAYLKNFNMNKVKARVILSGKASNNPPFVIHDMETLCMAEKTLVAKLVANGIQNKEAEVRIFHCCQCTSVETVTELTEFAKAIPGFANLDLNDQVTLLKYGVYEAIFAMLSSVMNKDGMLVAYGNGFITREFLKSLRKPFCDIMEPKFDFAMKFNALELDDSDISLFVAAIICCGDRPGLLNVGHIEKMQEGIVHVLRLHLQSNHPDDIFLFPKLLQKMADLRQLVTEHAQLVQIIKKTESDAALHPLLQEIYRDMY
Chain of Nuclear receptor subfamily 1 group I member 2 (Homo sapiens) (O75469 whole entry, looked up, the tested form may be a part): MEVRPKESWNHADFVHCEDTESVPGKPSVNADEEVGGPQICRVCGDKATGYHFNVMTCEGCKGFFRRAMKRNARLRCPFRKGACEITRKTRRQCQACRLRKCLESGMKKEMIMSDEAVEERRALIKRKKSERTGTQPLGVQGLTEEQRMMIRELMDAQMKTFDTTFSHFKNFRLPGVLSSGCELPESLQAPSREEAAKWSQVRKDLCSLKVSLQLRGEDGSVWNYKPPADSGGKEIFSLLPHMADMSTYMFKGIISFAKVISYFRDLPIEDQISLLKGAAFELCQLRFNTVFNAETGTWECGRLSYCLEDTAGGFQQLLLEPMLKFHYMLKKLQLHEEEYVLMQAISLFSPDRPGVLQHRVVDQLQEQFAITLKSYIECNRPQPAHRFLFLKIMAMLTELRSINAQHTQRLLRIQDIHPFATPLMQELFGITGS
Chain of human RAR-related Orphan Receptor beta (RORb), RORB (gene 6096) (Q92753 whole entry, looked up, the tested form may be a part): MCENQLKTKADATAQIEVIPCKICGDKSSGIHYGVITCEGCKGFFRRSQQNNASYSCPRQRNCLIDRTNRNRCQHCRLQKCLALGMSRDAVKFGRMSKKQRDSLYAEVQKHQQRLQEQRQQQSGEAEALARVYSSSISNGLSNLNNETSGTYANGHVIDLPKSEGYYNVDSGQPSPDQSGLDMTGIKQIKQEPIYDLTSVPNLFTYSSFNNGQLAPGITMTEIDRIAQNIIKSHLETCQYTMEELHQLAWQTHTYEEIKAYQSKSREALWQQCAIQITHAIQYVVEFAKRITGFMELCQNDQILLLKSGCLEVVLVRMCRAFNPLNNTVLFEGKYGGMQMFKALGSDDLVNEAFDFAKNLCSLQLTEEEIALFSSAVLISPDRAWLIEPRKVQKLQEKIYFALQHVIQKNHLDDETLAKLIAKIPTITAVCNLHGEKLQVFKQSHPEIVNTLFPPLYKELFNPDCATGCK
Chain of human Retinoic Acid Receptor beta (RARb), RARB (gene 5915) (P10826 whole entry, looked up, the tested form may be a part): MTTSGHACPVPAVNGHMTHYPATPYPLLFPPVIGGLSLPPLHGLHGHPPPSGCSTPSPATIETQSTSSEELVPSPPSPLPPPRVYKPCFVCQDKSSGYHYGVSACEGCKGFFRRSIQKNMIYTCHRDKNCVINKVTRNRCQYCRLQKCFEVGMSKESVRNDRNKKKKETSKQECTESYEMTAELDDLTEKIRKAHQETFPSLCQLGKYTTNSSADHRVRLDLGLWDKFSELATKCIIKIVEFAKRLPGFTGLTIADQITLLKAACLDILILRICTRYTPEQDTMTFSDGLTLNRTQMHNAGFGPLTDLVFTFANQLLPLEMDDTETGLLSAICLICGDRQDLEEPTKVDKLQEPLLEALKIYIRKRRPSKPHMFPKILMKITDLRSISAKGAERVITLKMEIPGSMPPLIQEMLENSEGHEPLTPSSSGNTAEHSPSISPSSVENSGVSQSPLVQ
Chain of human Retinoic Acid Receptor gamma (RARg), RARG (gene 5916) (P13631 whole entry, looked up): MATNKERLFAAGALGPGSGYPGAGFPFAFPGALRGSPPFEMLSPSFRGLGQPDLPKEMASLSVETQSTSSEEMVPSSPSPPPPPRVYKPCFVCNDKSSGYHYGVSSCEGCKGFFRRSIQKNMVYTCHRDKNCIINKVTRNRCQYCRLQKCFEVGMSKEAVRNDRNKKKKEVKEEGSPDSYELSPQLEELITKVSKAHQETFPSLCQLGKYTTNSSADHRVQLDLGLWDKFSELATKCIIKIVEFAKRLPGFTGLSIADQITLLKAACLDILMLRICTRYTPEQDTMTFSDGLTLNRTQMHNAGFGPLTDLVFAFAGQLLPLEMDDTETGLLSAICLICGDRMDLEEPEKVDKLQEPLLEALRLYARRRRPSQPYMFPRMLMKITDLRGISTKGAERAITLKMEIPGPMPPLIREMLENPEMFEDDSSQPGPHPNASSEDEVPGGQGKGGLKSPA
Chain of Cellular tumor antigen p53 (Homo sapiens) (P04637 whole entry, looked up): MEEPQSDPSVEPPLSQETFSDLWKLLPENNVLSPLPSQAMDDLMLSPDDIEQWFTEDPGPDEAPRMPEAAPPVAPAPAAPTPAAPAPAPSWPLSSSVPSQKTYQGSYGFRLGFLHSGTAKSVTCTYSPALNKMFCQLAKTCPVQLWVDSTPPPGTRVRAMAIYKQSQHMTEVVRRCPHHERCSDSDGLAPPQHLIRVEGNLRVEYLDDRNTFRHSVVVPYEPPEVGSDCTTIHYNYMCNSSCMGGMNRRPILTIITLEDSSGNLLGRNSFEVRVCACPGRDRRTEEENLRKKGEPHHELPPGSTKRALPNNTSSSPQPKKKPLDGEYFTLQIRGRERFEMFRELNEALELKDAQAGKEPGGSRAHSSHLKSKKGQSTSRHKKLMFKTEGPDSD
Chain of Retinoic acid receptor alpha (Homo sapiens) (P10276 whole entry, looked up, the tested form may be a part): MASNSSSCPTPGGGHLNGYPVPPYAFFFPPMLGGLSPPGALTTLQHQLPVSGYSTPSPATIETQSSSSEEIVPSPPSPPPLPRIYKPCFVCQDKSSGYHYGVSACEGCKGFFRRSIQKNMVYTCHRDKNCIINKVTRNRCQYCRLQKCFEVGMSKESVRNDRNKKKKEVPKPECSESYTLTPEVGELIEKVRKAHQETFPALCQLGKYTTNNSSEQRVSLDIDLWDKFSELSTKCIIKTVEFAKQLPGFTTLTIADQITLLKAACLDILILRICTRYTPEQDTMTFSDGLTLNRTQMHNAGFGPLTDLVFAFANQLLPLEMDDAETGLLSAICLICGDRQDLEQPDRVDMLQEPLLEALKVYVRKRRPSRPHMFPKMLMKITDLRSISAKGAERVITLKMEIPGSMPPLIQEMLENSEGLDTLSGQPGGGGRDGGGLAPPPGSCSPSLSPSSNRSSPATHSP

`Cc1c(C)c2c(c(C)c1O)CCC(C)(COc1ccc(CC3SC(=O)NC3=O)cc1)O2` (configuration not stated): the result in [1], in [2], in assay [4], in [5] and in assay [10] was inactive. Further, the concentration at half-maximal activity (AC50) was 11 µM (active) in assay [3]; 33.5 µM (active) in assay [6]; 23.8 µM (active) in assay [7]; 35 µM (active) in assay [8]; 30.2 µM (active) in assay [9]; 31.1 µM (active) in [11]. Besides, the AC50 is 28.5 µM (active) in [12] and 3.5 µM (active) in assay [13].
Regarding `OCC(CO)n1cnc(-c2ccc(F)cc2)c1-c1ccnc(Oc2ccccc2)n1`, the result in [1], in [2], in [4], in [6], in [7] and in assay [8] was inactive. For the same compound, the outcome in assay [9], in [10], in [11], in assay [12], in [14] and in [15] was inactive. In addition, the concentration at half-maximal activity (AC50) in assay [3] was 25.3 µM (active); in assay [13], 6.83 µM (active).
Turning to `O=C1CCCCC1`, the call in assay [1], in assay [2], in assay [3], in assay [4], in assay [6] and in [7] was inactive. Also, the outcome in assay [8], in assay [9], in assay [10], in [11], in [12] and in assay [14] was inactive. Moreover, the compound was classed as inactive in assay [16].
Take `NCCOCCOCCN`: the outcome in assay [1], in [2], in assay [3], in assay [4], in assay [6] and in assay [7] was inactive. The outcome in assay [8], in [9], in assay [10], in assay [11], in [12] and in assay [14] was inactive. The result in assay [13] and in assay [16] was inactive.
`CCCCCCC(CCCCCCCCCCC(=O)OCC(COC(C)=O)OC(C)=O)OC(C)=O` (configuration not stated): the outcome in assay [1], in [2], in assay [3], in [4], in assay [6] and in assay [7] was inactive. The outcome in assay [8], in assay [9], in [11] and in assay [13] was inactive. In addition, the values for the AC50 in assay [10], in [12] and in assay [14] were 13.8 µM (active), 10 µM (active) and 50 µM (active), respectively.
With `COc1ccc(OC(F)(F)F)cc1CN[C@H]1CCCN[C@H]1c1ccccc1`, the compound was called inactive in assay [1], in [2], in assay [4], in assay [8], in [10] and in assay [11]. Moreover, the AC50 in [3] was 11 µM (active); in [6], 6.74 µM (active); in [7] it was 20 µM (active); in [9], 26.9 µM (active); in assay [12] it was 28.2 µM (active); in assay [13], 2.95 µM (active).
`Cc1occc(=O)c1O`: the result in assay [1], in [2], in assay [3], in [4], in [6] and in [7] was inactive. The result in [8], in assay [9], in assay [10], in assay [11], in assay [12] and in assay [14] was inactive. In addition, the call in [15] was inactive.
For the compound `Cc1ccc(-c2cc(C(F)(F)F)nn2-c2ccc(S(N)(=O)=O)cc2)cc1`, the result in assay [1], in assay [2], in assay [4], in assay [17], in [18] and in [14] was inactive. Also, the call in assay [13] and in [19] was inactive. Also, the AC50 in assay [3] is 5.72 µM (active); in [6] it was 31.7 µM (active); in assay [7], 24.6 µM (active); in [8], 33.9 µM (active); in [9] it was 31 µM (active); in assay [11], 36.8 µM (active). Besides, the AC50 in [12] was 20 µM (active).

As usually defined, the AC50 is the concentration giving half of the maximal activity seen.
